{"source": "PubChem BioAssay (NCATS)", "note": "Records with an inconclusive call do not appear. Where a call stands in place of a potency, no number is given. The source made the active and inactive calls. The call rests on the fitted dose curve; in most records, active means well fitted inhibition curve with a large enough effect; inconclusive means small, poorly fitted or top-dose-only effect; inactive means no such curve, though single readings can be large or run the other way. *1 amine or outer side, *2 acyl side, *3 side chain or, on linkers, in order; H or OH if unused. Where a SMILES comes first, the peptide text is derived from it. Bridges are numbered along the chain shown (N, C = ends). [ ]: non-standard residue; d: D form. The star is where a group is joined. ξ: configuration not given here. ξhTyr(3S-OH,4S-OH,3'-OSO3H) = NC(C(=O)O)[C@H](O)[C@@H](O)c1ccc(O)c(OS(=O)(=O)O)c1; Orn(4R-OH,5R-OH) = O=C([C@H](C[C@@H](O)[C@@H](O)N[*:3])N[*:1])[*:2]; X2 = CCCCCOc1ccc(-c2cc(-c3ccc(C(=O)*)cc3)no2)cc1; X3 = C[C@H]1CN([*:1])C(C(=O)[*:2])[C@H]1O; ξGln(3R-OH) = NC(=O)C[C@@H](O)C(N)C(=O)O; ξPro(4R-OH) = O=C(O)C1C[C@@H](O)CN1; ξThr(3R) = C[C@@H](O)C(N)C(=O)O"}
{"test": "P-glycoprotein substrates identified in KB-3-1 adenocarcinoma cell line, qHTS therapeutic library screen (AID 1346986); further: nearly all actives have a fitted effect of over 60% in size", "details": "KB-3-1 parental cells viability, CellTiter-Glo, 72 h; series mostly up to 44.5 µM", "procedure": "The ATP-binding cassette transporters P-glycoprotein (P-gp) is known to limit brain penetration of many chemotherapy drugs. […] We used the CellTiter-Glo viability assay to test library compounds against the parental KB-3-1 human cervical adenocarcinoma cell line and the colchicine-selected sub-line KB-8-5-11 that over-expresses P-gp. KB-8-5-11 cells were also tested in the presence of a P-gp inhibitor (tariquidar) to assess reversability of transporter-mediated resistance. Of the tested compounds, a total of 90 P-gp substrates were identified including 55 newly identified P-gp substrates. Substrates were confirmed using an orthogonal killing assay against HEK-293 cells transfected with P-gp. As exemplars, we confirmed that AT7159 (cyclin-dependent kinase inhibitor); AT9283, (Janus kinase 2/3 inhibitor); ispinesib (kinesin spindle protein inhibitor); gedatolisib (PKI-587, phosphoinositide 3-kinase/mammalian target of rampamycin inhibitor); GSK-690693 (AKT inhibitor); and KW-2478 (heat shock protein 90 inhibitor) were substrates , and direct ATPase stimulation was assessed. ABCG2 was also found to confer high levels of resistance to AT9283, GSK-690693 and gedatolisib, while ispinesib, AT7519 and KW-2478 were weaker substrates.\nThe HeLa derivative cell line, KB-3-1, and its colchicine-selected, P-gp-overexpressing subline, KB-8-5-11 were maintained in DMEM with 10% FCS and Pen/Strep with glutamine at 37 degree C in 5% CO2. For KB-8-5-11 cells, colchicine was added to the medium at a concentration of 100 ng/mL. HEK-293 cells transfected with empty vector (pcDNA) or vector containing human ABCB1 (MDR-19) or ABCG2 (R-5) have been described previously (Robey, Lin, Qiu, Chan & Bates, 2011) and were maintained in EMEM supplemented with 10% FCS, Pen/Strep and glutamine with 2 mg/ml G418 to select for the expression of the transporter. Cultures were confirmed to be free of mycoplasma infection using the MycoAlert Mycoplasma Detection Kit (Lonza, Walkersville, MD). For the screen, assay medium was identical to culture medium except for KB-8-5-11 where colchicine was excluded from the medium.\nAll cell lines were plated into 1536-well plates at 500 cells/well in 5 uL media. Compounds were then pinned in dose-response using a 1536-head pin tool (Kalypsis, San Diego, CA) and plates were incubated at 37 degree C in 5% CO2 for an additional 72 h. CellTiter-Glo reagent (Promega) was dispensed into the wells, incubated for 5 min and luminescence was read on a ViewLux instrument (Perkin-Elmer). Cytotoxic compounds were defined as those that yielded a curve class of -1.1, -1.2, -2.1, -2.2, -2.3, or -2.4, a maximum response of >50% and an AC50 of < 10 uM. Cherry-picked hits from screening analysis were tested with both the KB pair of cell lines, and the pcDNA (empty vector control) and MDR-19 (P-gp overexpressing) pair were tested, in the absence and presence of tariquidar."}
{"compound": "C[C@]1(OC(=O)/C=C\\c2ccc(O)cc2)C[C@@H](O)[C@]2(O)C=CO[C@@H](O[C@@H]3O[C@H](CO)[C@@H](O)[C@H](O)[C@H]3O)C12", "note": "(stereo not given in full)", "Potency": "inactive"}
{"compound": "CC(=O)/C=C/C1(O)C(C)CC(O[C@@H]2O[C@H](CO)[C@@H](O)[C@H](O)[C@H]2O)CC1(C)C", "note": "(stereo not given in full)", "Potency": "inactive"}
{"compound": "CC1(C)C=Cc2c(ccc3c2[N+]([O-])=C2C3(O)CC34NC(=O)C5(CCCN5C3=O)CC4C2(C)C)O1", "note": "(stereo not given)", "Potency": "inactive"}
{"compound": "CC(C)CC(=O)O[C@@H]1O[C@H](CO)[C@@H](O[C@H]2O[C@H](C)[C@@H](N[C@H]3C=C(CO)[C@@H](O[C@H]4O[C@H](CO)[C@@H](O[C@H]5O[C@H](CO)[C@@H](O[C@H]6O[C@H](CO)[C@@H](O)[C@H](O)[C@H]6O)[C@H](O)[C@H]5O)[C@H](O)[C@H]4O)[C@H](O)[C@H]3O)[C@H](O)[C@H]2O)[C@H](O)[C@H]1O", "outcome": "inactive [at 9.29 µM]"}
{"compound": "CC1(C)[C@@H]2CC=C(CO[C@@H]3O[C@H](CO[C@@H]4OC[C@H](O)[C@H](O)[C@H]4O)[C@@H](O)[C@H](O)[C@H]3O)[C@H]1C2", "Potency": "inactive"}
{"compound": "Cc1cc(CO)c(O)c(C(=O)CC2CC(=O)NC(=O)C2)c1", "Potency": "inactive"}
{"compound": "O=S(=O)(O)c1ccc(Nc2ncnc3c2ncn3[C@@H]2O[C@H](CO)[C@@H](O)[C@H]2O)cc1", "Potency": "inactive"}
{"compound": "OC[C@H]1O[C@@H](OCc2ccccc2)[C@H](O[C@@H]2OC[C@@H](O)[C@H](O)[C@H]2O)[C@@H](O)[C@@H]1O", "Potency": "inactive"}
{"compound": "Nc1ncnc2c1c(COc1cccc(Cl)c1)nn2C1CCOCC1", "Potency": "inactive"}
{"compound": "CC(C/C=C/C(C)(C)O)C1CCC(C)(O)C(O)C1", "note": "(stereo not given)", "Potency": "inactive"}
{"compound": "O=C(/C=C/N1C[C@@H]2C[C@@H]1CN2c1ccccn1)c1ccccc1O", "Potency": "inactive"}
{"compound": "O=C(/C=C/c1ccc(O)cc1)OC[C@@]1(O)C=C[C@@H]2C(C(=O)O)=CO[C@@H](O[C@@H]3O[C@H](CO)[C@@H](O)[C@H](O)[C@H]3O)[C@@H]21", "Potency": "inactive"}
{"compound": "CC(C)=CCc1cc(O[C@@H]2O[C@H](CO[C@@H]3OC[C@](O)(CO)[C@H]3O)[C@@H](O)[C@H](O)[C@H]2O)ccc1O", "Potency": "inactive"}
{"compound": "CC(=O)OC1CC2(C)C(CCC(C)C23Cc2c(O)cc4c(c2O3)CNC4=O)C(C)(C)C1O", "note": "(stereo not given)", "Potency": "inactive"}
{"compound": "O=C1OC(c2ccc(O)cc2)C(O)=C1Cc1ccccc1", "note": "(stereo not given)", "Potency": "inactive"}
{"compound": "COC(=O)C1=COC(O[C@@H]2O[C@H](CO)[C@@H](O)[C@H](O)[C@H]2O)/C(=C\\COC(=O)/C=C/c2ccccc2)C1CC(=O)OCCc1ccc(O)cc1", "note": "(stereo not given in full)", "Potency": "inactive"}
{"compound": "COCc1c(O)c(C(=O)O)c(C)c2c1OC(=O)c1c(C)cc(O)c(CO)c1O2", "Potency": "inactive"}
{"compound": "O=C(O)CCc1cc2ccoc2cc1O[C@@H]1O[C@H](CO)[C@@H](O)[C@H](O)[C@H]1O", "Potency": "inactive"}
{"compound": "Cc1[nH]c2ccccc2c1CC(=O)N[C@@H](Cc1ccccc1)C(=O)N(C)c1ccccc1", "Potency": "inactive"}
{"compound": "C/C(=C\\CCC(C)CCO)C(=O)OC[C@H]1O[C@@H](O[C@@H]2OC=C(C(=O)O)[C@H]3CC[C@](C)(O)[C@@H]23)C(O)[C@@H](O)C1O", "note": "(stereo not given in full)", "Potency": "inactive"}
{"compound": "C=C1[C@H](OC(C)=O)[C@H]2[C@@H](OC(=O)c3ccccc3)[C@@H](C)C[C@]2(O)[C@@H](OC(C)=O)[C@H](C)/C=C/C(C)(C)C(=O)[C@H](OC(C)=O)[C@H]1OC(C)=O", "Potency": "inactive"}
{"compound": "CCCCCOc1ccc(-c2cc(-c3ccc(C(=O)N[C@H]4C[C@@H](O)[C@@H](O)NC(=O)C5[C@@H](O)[C@@H](C)CN5C(=O)C([C@H](O)CC(N)=O)NC(=O)C([C@H](O)[C@@H](O)c5ccc(O)c(OS(=O)(=O)O)c5)NC(=O)C5C[C@@H](O)CN5C(=O)C([C@@H](C)O)NC4=O)cc3)no2)cc1", "note": "(stereo partly drawn) (X2-[Orn(4R-OH,5R-OH)][ξThr(3R)][ξPro(4R-OH)][ξhTyr(3S-OH,4S-OH,3'-OSO3H)][ξGln(3R-OH)][X3]; lactam 1-C)", "Potency": "inactive"}
{"compound": "Nc1ncnc2c1ncn2[C@H]1O[C@@H](C(=O)N2CCN(CC(=O)Nc3cccc4c3CNC4=O)CC2)[C@H](O)[C@@H]1O", "Potency": "inactive"}
{"compound": "CC1(C)O[C@H]2CC(=O)OC[C@@]23C1=C(O)C(=O)[C@]1(C)C3CC[C@@]2(C)[C@H](c3ccoc3)OC(=O)[C@H]3O[C@]321", "note": "(stereo not given in full)", "Potency": "inactive"}
{"compound": "COCCCc1sc(-c2ccccc2)nc1C(=O)Nc1ccccc1-c1nc2cc(CN3CCCC3)cnc2s1", "Potency": "inactive"}
{"compound": "COCCN1CCC(C(=O)NO)(S(=O)(=O)c2ccc(Oc3ccc(OC(F)(F)F)cc3)cc2)CC1", "Potency": "inactive"}
{"compound": "C/C=C(/C)C(=O)OC1CC(C)(C)CC2C3=CCC4C5(C)CCC(OC6OC(C)C(OC7OC(C(=O)O)C(O)C(OC8OC(CO)C(O)C(O)C8OC8OC(CO)C(O)C(O)C8O)C7O)C(O)C6O)C(C)(C)C5CCC4(C)C3(C)C(OC(=O)/C=C/C=C/C=C/CCC)C(OC(C)=O)C12CO", "note": "(stereo not given)", "outcome": "inactive [at 9.29 µM]"}
{"compound": "C=C(C)[C@@H]1CC[C@]2(C(=O)O)CC[C@]3(C)C(CCC4[C@]5(C)C(CC[C@]43C)C(C)(C)[C@@H](O)[C@@H]5C(=O)O)C12", "note": "(stereo not given in full)", "Potency": "inactive"}
{"compound": "CC(C)C1NC(=O)C(CC2(O)c3ccccc3N3C(=O)C(Cc4ccccc4)NC32)NC1=O", "note": "(stereo not given)", "Potency": "inactive"}
{"compound": "CSC(=O)OCC1=C[C@@H]2OC(=O)C3=CO[C@@H](O[C@@H]4O[C@H](CO)[C@@H](O)[C@H](O)[C@H]4O)[C@H]1[C@@H]32", "Potency": "inactive"}
{"compound": "C[C@@H]1O[C@@H](O[C@H]2[C@H](O)[C@@H](O)[C@H](OC[C@H]3O[C@@H](OC(=O)[C@]45CCC(C)(C)C[C@H]4C4=CCC6[C@@]7(C)C[C@@H](O)[C@H](O)[C@@](C)(CO)C7[C@H](O)C[C@@]6(C)[C@]4(C)CC5)[C@H](O)[C@@H](O)[C@@H]3O)O[C@@H]2CO)[C@H](O)[C@H](O)[C@H]1O", "note": "(stereo not given in full)", "outcome": "inactive [at 9.29 µM]"}
{"compound": "CCCC1=CC2=C(CO1)C(=O)C(C)(O)C(OC(=O)c1c(C)cc(OC)cc1O)C2", "note": "(stereo not given)", "Potency": "inactive"}
{"compound": "C=C1C2(C)CC3C4(C)C=CC(=O)OC(C)(C)C4CCC3(C)C1(C(=O)OC)C(=O)C(C)(O)C2=O", "note": "(stereo not given)", "Potency": "inactive"}
{"compound": "CC1(C)CC[C@]2(C(=O)O[C@@H]3O[C@H](CO)[C@@H](O)[C@H](O)[C@H]3O)CC[C@]3(C)C(=CCC4[C@@]5(C)C[C@@H](O)[C@H](O)[C@@](C)(CO)C5[C@H](O)C[C@]43C)C2[C@@H]1O", "note": "(stereo not given in full)", "Potency": "inactive"}
{"compound": "CC1(C)CC[C@]2(C(=O)O[C@@H]3O[C@H](CO)[C@@H](O)[C@H](O)[C@H]3O)CC[C@]3(C)C(=CCC4[C@@]5(C)CC[C@H](O[C@@H]6O[C@H](C(=O)O)[C@@H](O)[C@H](O)[C@H]6OC6OC(CO)C(O)C(O)C6O)C(C)(C)C5CC[C@]43C)[C@@H]2C1", "note": "(stereo not given in full)", "outcome": "inactive [at 9.29 µM]"}
{"compound": "O=C(Nc1ccccc1)Nc1ccc(-c2ccc(C(=O)C3CCCC3C(=O)O)cc2)cc1", "note": "(stereo not given)", "Potency": "inactive"}
{"compound": "CC/C=C/C(O)C(O)C1=C(C)C(=O)C2(O1)C(=O)NC(OC)(C(=O)c1ccccc1)C2O", "note": "(stereo not given)", "Potency": "inactive"}
{"compound": "CN1CCN(C2=Nc3ccccc3Nc3ccc(O)cc32)CC1", "Potency": "inactive"}
{"compound": "COC(=O)[C@H](Cc1ccc([N+](=O)[O-])cc1)NC(=O)c1cccc2ccccc12", "Potency": "inactive"}
{"compound": "CC1(C)CC[C@]2(C(=O)O)CC[C@]3(C)C(=CCC4[C@@]5(C)C[C@@H](O)[C@H](O)[C@@](C)(CO)C5[C@H](O)C[C@]43C)[C@@H]2C1", "note": "(stereo not given in full)", "Potency": "inactive"}
